# Screening results (PubChem BioAssay)
# Pf Dd2 growth: inhibitors of Plasmodium falciparum Dd2 growth; P. falciparum Dd2 growth, SYBR Green, 72 h; 120,000 compounds, 4.3% hits; Potency, µM (series often up to 28.9 µM), inactives show top-dose activity, negative = inhibition, usual class: inhibitors; active = well fitted inhibition curve with a large enough effect;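 also: plate controls were DMSO vehicle for no effect and reference drug for full effect; nearly all actives have a fitted effect of over 65% in size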
#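 Infected erythrocytes (Dd2, 0.3% parasitemia, 2.5% hematocrit final) are added to compound in RPMI-1640/Albumax II medium, grown 72 h at 37C in low oxygen, then lysed with saponin/Triton-X containing SYBR Green and read by fluorescence.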
# * marks the source's active call; other numbers are inactive results; i = inactive; ! = a repeat was not active; [ ] = another dose, or the depositor's remark. Shown is part of a subset that was picked to be rich in hits. Potency is read from the fitted curve at half-maximal effect.
SMILES,Pf Dd2 growth
COCC(=O)N[C@H]1C[C@@H](Cc2cc(CO)on2)C1(C)C,-6%[44.1 µM]
CSc1cccc(NC(=O)O[C@@H]2CC[C@]3(C)C(CC[C@@H](O)[C@H]3CC(=O)N3CCCC3)[C@]2(C)CO)c1 (stereo partly drawn),5µM*
CCc1ccc(C2Sc3ccccc3NC3=C2C(=O)c2ccccc23)cc1 (stereo not drawn),2µM*
CCCc1nnc([C@H]2CCN(C3CCN(C(C)=O)CC3)C2)o1,-5%[44.1 µM]
NC(=O)Cc1c[nH]c2ncc(-c3ccc(F)cc3)cc12,i
CN(C)c1ccc(CNC(=O)c2ccc3nc(Cc4ccccc4)oc3c2)cc1,-26%
COC(=O)[C@H](CC1CCCCC1)NC(=O)[C@@H]1CN(C(=O)c2cccnc2)CCN1S(C)(=O)=O,-7%
CN(Cc1ccccc1)C(=O)Cn1c2c(c(=O)n1Cc1ccccc1)CCN(Cc1ccccc1)C2,7%
COc1ccc(CN[C@H]2C[C@@H](Cc3cc(CCO)on3)C2(C)C)cc1,i
CCCCn1cc(S(=O)(=O)c2ccc(OC)cc2)c(=O)c2cc(F)c(N3CCCC3)cc21,-12%
CC1CCN(C(=O)C[C@@H]2O[C@H](CNC(=O)C3CC3)[C@@H](O)[C@H]2O)CC1,2%[44.1 µM]
COc1ccc(-c2noc(-c3ncn4c3COC(c3ccc(F)cc3)C4)n2)cc1OC (stereo not drawn),8.9µM*
CC(C)NC(=O)NC[C@H]1COCc2nc3cc(C(F)(F)F)ccc3n21,-20%[44.1 µM]
CN1C(=O)c2cccn2CC1CNC(=O)CCc1c[nH]c2ccccc12 (stereo not drawn),-10%
CN1CCCCCC(O)c2cc(C(=O)NCCc3c[nH]c4ccccc34)ccc21 (stereo not drawn),13µM*
CC1CCN(C(=O)c2c(NC(=O)c3ccccc3Cl)sc3c2CCC(C(C)(C)C)C3)CC1 (stereo not drawn),11µM*
Cc1c(C(=O)OC2CCCCCC2)[nH]c2c1C(=O)CC(c1ccccc1Cl)C2 (stereo not drawn),10µM*
CCOC(=O)c1ccc(Nc2cc(-c3ccccc3)nc(C)n2)cc1,-24%
Cc1ccccc1CCC1CCCN(C(=O)CCc2cnccn2)C1 (stereo not drawn),i
c1ccc(N2CC3(CN(CC4CC4)CC3CNc3cccnc3)C2)cc1 (stereo not drawn),i
CC(C)CCN1CCC(O)(c2csc(CN3CCc4ccccc4C3)n2)CC1,13µM*
COc1ccc(-c2cc(-c3ccc(N4CCOCC4)nc3)cn3cncc23)cc1,0.79µM*
Oc1cccc(Nc2cnc3ccc(-c4ccc(F)cc4)nn23)c1,i
CCC(C)C(=O)NCc1cc2c(nc1OC)CN(CCc1ccccn1)C2=O (stereo not drawn),-17%
O=C(Nc1nc2n(n1)C(c1ccc(F)cc1)C=C(c1ccccc1)N2)c1ccc(Cl)cc1 (stereo not drawn),10µM*
SMILES,Pf Dd2 growth
COc1ccccc1N1CCN(C(=O)c2c(C)oc3ncn(CC(C)C)c(=O)c23)CC1,8%
O=c1[nH]c(C2CCN(Cc3cccs3)CC2)nc2ccc(F)cc12,-6%
CC(C)C(=O)N1CCC2(CC1)CC(N(Cc1ccccc1)C1CC1)CCO2 (stereo not drawn),-23%
O=C(CCC1CCCN(S(=O)(=O)c2ccccc2)C1)NC1CC1 (stereo not drawn),-3%
COCCOc1ccc2c(n1)CCN(C(=O)c1ccccc1OC)C2,-12%
CC(NC(=O)c1ccc(Cn2c(SCc3ccccc3)nc3cccnc32)cc1)c1ccccc1 (stereo not drawn),14%
COC(=O)c1ccc(Cn2c(SCc3ccccc3)nc3ccncc32)cc1,-28%
CCn1c2ccccc2c2nnc(SCC(=O)Nc3ccccc3OC)nc21,12%
COc1ccc(C(=O)Nc2noc3ccccc23)cc1,6%
CCc1ccccc1NC(=O)CN1C(=O)NC2(CCC(C)CC2)C1=O (stereo not drawn),i
CSc1ccc(C2c3c(-c4ccccc4O)n[nH]c3C(=O)N2Cc2ccncc2)cc1 (stereo not drawn),13µM*
O=C(c1cc(F)ccc1Cl)N1CCC(Cc2nc(-c3ccccc3)no2)CC1,i
CCCCS(=O)(=O)c1oc(-c2ccc(F)cc2)nc1S(=O)(=O)c1ccc(C)cc1,-3%
Cc1ccc(-c2noc([C@@H]3C[C@H](NC(=O)Nc4ccc(Cl)cc4)CN3C)n2)cc1,-8%[44.1 µM]
CCCNC(=O)CN1C(=O)c2c(c3ccccc3n2C)C1c1ccc(OC)cc1 (stereo not drawn),9%
CCOc1ccccc1C1NC(=O)N(CC(=O)Nc2ccccc2C)C2=C1C(=O)OC2 (stereo not drawn),i
Cc1ccsc1C(=O)N1CCCN(c2cc(-c3ccc(Cl)cc3)[nH]n2)CC1,-1%
O=C(c1ccc[nH]c1=O)N1C[C@@H](COCC2CC2)[C@H](c2ccccn2)C1,3%
CCn1cc(-c2nc3cc(S(=O)(=O)NC(C)C)ccc3n2C(C)C)c(C)n1,3%
CC(=O)N1CCC(C2CCN(S(=O)(=O)c3cccc(Cl)c3)C2)CC1 (stereo not drawn),-18%
COc1cc(C2CC(=O)N(CC(=O)Nc3ccccc3F)c3ccccc3S2)cc(OC)c1OC (stereo not drawn),3.2µM*
CC1CCC2(CC1)NC(=O)N(CC(=O)Nc1ccccc1C(F)(F)F)C2=O (stereo not drawn),i
Cc1cccc(CN2C(=O)c3ccccc3Sc3ccc(C(=O)N4CCCC4)cc32)c1,14µM*
O=C(NCCc1ccc(Cl)cc1)C1CCc2nnc(C3CCN(C(=O)C4CC4)CC3)n21 (stereo not drawn),58%
COc1cccc(CCn2ccnc2-c2cc3n(n2)CCCNC3)c1OC,i
SMILES,Pf Dd2 growth
CCOC(=O)c1c(NC(=O)c2ccc(C)c(C)c2)sc2c1CCCCC2,-6%
CC(C)Oc1ccc2c(NC(=O)CN3CCOCC3)nn(CC(F)(F)F)c2c1,-10%
O=C(Cn1c(=O)oc2ccccc21)N1CCc2nn(CC3CC3)c(=O)n2CC1,47%
Cc1nn(-c2ccc(C(F)(F)F)cc2)c(C)c1[C@@H]1C=C[C@@H](NC(=O)COc2ccccc2)C1,-4%
CC(=O)Nc1cccc(C(=O)N2CC[C@@H](c3sccc3C)[C@H](O)C2)c1,-9%
O=C(NC1CCCC1)c1ccc2c(=O)n(Cc3ccccc3)c(SCc3ccc([N+](=O)[O-])cc3)nc2c1,3.2µM*
c1ccc(CC2=NOC3(CCN(CC4CCCCC4)CC3)C2)cc1,3.5µM*
Cc1ccc(CSc2nc3cccnc3n2Cc2ccc(C(=O)NCCc3ccccc3)cc2)cc1,-13%
COc1cccc(-c2cc3c(=O)n(CC(O)c4cccc(C#N)c4)ccn3n2)c1 (stereo not drawn),-5%
CCOC(=O)c1c(C)oc2nc(C)nc(NCCc3ccc(S(N)(=O)=O)cc3)c12,i[5.79 µM]
COc1ccc(C(=O)c2sc(Nc3ccccc3)nc2N)cc1,8.9µM*
O=C(Nc1cccc(-n2cccn2)c1)C1CCCN1C(=O)C1CC1 (stereo not drawn),2%
Cc1c(C)n(Cc2ccccc2)c2ccc(C(=O)NCc3ccccc3F)cc12,-11%
O=C1[C@H]2CN(Cc3cccc(Cl)c3F)C[C@H]2C(=O)N1CCc1ccccc1,20%
O=C(COc1ccccc1)NCC(=O)N1CCCCCCNC(=O)CC1c1ccccc1 (stereo not drawn),-2%
O=C(Cc1ccc(N(Cc2ccc(F)cc2)C(=O)c2ccco2)cc1)NCCc1ccccc1,-3%
COc1cccc(CN2CCCC(N3CCN(c4cccc(C(F)(F)F)c4)CC3)C2)c1O (stereo not drawn),0.4µM*
CN(C)C(=O)c1ccc(OC2CCN(C(=O)c3ccccc3C(F)(F)F)CC2)nc1,-4%
